Experimental findings from PubChem BioAssay (NCATS) are described below.

The target in experiment [1] is Glucagon-like peptide 1 receptor (Homo sapiens) (UniProt P43220). Briefly: qHTS of GLP-1 Receptor Agonists: LOPAC Validation (AID 624148).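 Also: higher luminescence signal means agonism.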 The method in brief: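 HEK293 cells stably co-expressing GLP-1R and a cAMP-responsive luciferase reporter, plated 12 hours before compound, then incubated 4-6 hr at 37 deg C. Luminescence read 12 min after detection reagent.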
The nature of experiment [2]: qHTS of Nrf2 Activators: LOPAC Validation (AID 624149). The essentials: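 ARE reporter activation measured in AREc32 firefly luciferase cells after 24 hr compound exposure; Steady-Glo luminescence.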
Experiment [3] is described as follows: HTS Assay for Allosteric Antagonists of the Human D2 Dopamine Receptor: Hit Validation in HTRF (AID 624455).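 Also: stable D1 dopamine receptor cell line scored for blocking the D1 response.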 The method in brief: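 Signal from an HTRF read-out in D1-expressing stable cells gave hit activity as inhibition of the D1 response.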
The nature of experiment [4]: qHTS assay for small molecule activators of the p53 signaling pathway (AID 651743; active = well fitted activation curve with a large enough effect in the signal ratio, not every such curve was filed as active; the % refers to the signal ratio; also: potency is read from the fitted curve at half-maximal effect). Conditions: HCT-116 p53RE-bla, beta-lactamase FRET ratio, 16 h; activation: stronger effect = higher value. The method in brief: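 HCT-116 p53RE-bla, 4,000 cells/well; 5 h settle; cpd/DMSO 16 h, 37 C; LiveBLAzer B/G 2 h RT; fluorescence intensity.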
Experiment [5] in a line: qHTS Assay for Identification of Small Molecule Agonists for NFkB Signaling Pathway. (AID 624478).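 Also: compounds tested together with TNF alpha at its EC50 of 10 pM.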 The essentials:
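Cells carrying an NFkB response element-driven beta-lactamase gene are co-treated with compound and 10 pM TNF alpha for 5 h, and reporter activity is then read as 460 and 530 nm fluorescence.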

A short description of experiment [6]: qHTS Assay for Identification of Small Molecule Antagonists for NFkB Signaling Pathway. (AID 624479; calls by dose curve;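 also: pathway stimulated with TNF alpha; potency is read from the fitted curve at half-maximal effect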). Conditions: NFkB pathway reporter cell assay, antagonist mode.
Experiment [7] can be described thus: Cell Proliferation Assay against the TMD8 Cell Line (AID 651645).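 Also: cells exposed to compound for 48 h before reading.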 The settings on record: TMD8 DLBCL cell line proliferation/viability; at 46.1 µM (top of the series). The essentials:
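500 TMD8 cells/well, RPMI + Glutamax, no phenol red, 5% FBS; cpd added immediately; 48 h, 37C, 5% CO2; CellTiter-Glo, luminescence. Controls: DMSO = 100%, bortezomib 9.2 uM final = 0%.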

Experiment [8] in a line: Cell Proliferation Assay against the HBL1 Cell Line (AID 651646).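 Also: cells exposed to compound for 48 h before reading.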 Conditions: HBL1 DLBCL cells; at 46.1 µM (top of the series). The essentials: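 HBL1 ABC DLBCL cells, 500/well in RPMI with 5% FBS, treated for 48 h at 37C. Viability read by CellTiter-Glo luminescence, normalized to DMSO as 100% and 9.2 uM bortezomib as 0%.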
Experiment [9] in a line: Cell Proliferation Assay against the TMD8 Cell Line (Caspase readout at 16 hrs) (AID 651712). Also: potency is read from the fitted curve at half-maximal effect. Conditions: TMD8 lymphoma cells, caspase activation luminescence. The method in brief: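 TMD8 cells in RPMI with 5% FBS were treated with compound for 16 h at 37 C, then caspase 3/7 activation was read by Caspase-Glo luminescence. Percent activity was scaled to DMSO (0%) and 9.2 uM bortezomib final (100%).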

Experiment [10] in a line: qHTS assay for small molecule agonists of the antioxidant response element (ARE) signaling pathway (AID 651741; active = well fitted activation curve with a large enough effect in the signal ratio; the % refers to the signal ratio; also: potency is read from the fitted curve at half-maximal effect). The method in brief: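 HepG2 ARE-bla cells plated at 2,000 cells/well and incubated 5 h at 37 C/5% CO2 received 23 nL compound in DMSO. After 16 h at 37 C, LiveBLAzer B/G FRET substrate was applied for 2 h at room temperature and fluorescence read.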

Each structure is given as a SMILES string. Where “and” joins values, the source holds several entries; their conditions need not be identical. Equal entries are not always repeated. Results filed as inconclusive are left out. Entries that show only a call come without a potency. Calls of active or inactive are those of the source. Unless noted, calls follow the shape of the dose curve; as a rule, active = well fitted curve in the direction sought with a large enough effect; inconclusive = small, poorly fitted or top-dose-only effect, or another doubt; inactive = no such curve, though single readings can be large; an effect the other way counts as inactive or inconclusive.

Chain of Glucagon-like peptide 1 receptor (Homo sapiens) (P43220 whole entry, looked up): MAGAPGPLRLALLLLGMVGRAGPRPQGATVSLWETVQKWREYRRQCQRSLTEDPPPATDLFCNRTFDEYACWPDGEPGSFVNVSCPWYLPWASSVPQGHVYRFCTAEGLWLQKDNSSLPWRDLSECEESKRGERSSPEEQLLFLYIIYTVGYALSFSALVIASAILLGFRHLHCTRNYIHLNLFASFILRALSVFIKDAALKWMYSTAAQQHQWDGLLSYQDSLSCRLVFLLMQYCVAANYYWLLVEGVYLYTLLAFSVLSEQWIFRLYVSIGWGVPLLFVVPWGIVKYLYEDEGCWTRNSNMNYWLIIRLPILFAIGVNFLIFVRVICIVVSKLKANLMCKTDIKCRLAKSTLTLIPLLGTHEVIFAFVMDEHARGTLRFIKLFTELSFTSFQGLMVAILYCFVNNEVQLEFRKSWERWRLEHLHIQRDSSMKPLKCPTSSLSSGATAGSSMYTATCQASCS

With `CCNC(=O)N1CCN(CCCC(c2ccc(F)cc2)c2ccc(F)cc2)CC1`, the call in experiment [1] and in experiment [2] was inactive. Also, in [3], the Potency result is “inactive”.
Consider `OCCN1CCN(CC/C=C2/c3ccccc3Sc3ccc(C(F)(F)F)cc32)CC1`, for which the compound was called inactive in experiment [2]. The Potency entry in [3] was “inactive”.
On to `CCN(Cc1ccncc1)C(=O)C(CO)c1ccccc1` (stereo unspecified), for which the result in experiment [1] and in [2] was inactive. Moreover, in experiment [3], the Potency entry is “inactive”.
`C[C@]12CC[C@@H]3c4ccc(O)cc4C[C@@H](CCCCCCCCCS(=O)CCCC(F)(F)C(F)(F)F)[C@H]3[C@@H]1CC[C@@H]2O` (stereo partly specified): the compound was classed as inactive in [1] and in experiment [2]. Besides, the Potency result in experiment [3] was “inactive”.
Regarding `NC(=Nc1ccccc1)Nc1ccccc1`, the activation in experiment [4] was -3.94% (inactive) and -5.84% (inactive).
Turning to `C(=C\c1ccccc1)/CN1CCN(C(c2ccccc2)c2ccccc2)CC1`, the compound was called inactive in experiment [1] and in experiment [2]. Further, the Potency entry in experiment [3] is “inactive”.
On to `Nc1ncn([C@@H]2O[C@H](CO)[C@@H](O)[C@H]2O)c(=O)n1`, for which the call in experiment [1], in [2] and in [5] was inactive. Also, the Potency result in experiment [3] was “inactive”. The Potency was 16.8 µM (active) in [6]; 14.8 µM (active) in experiment [9]; 1.37 µM (active) and 1.88 µM (active) in [10]; 6.31 µM (active) in experiment [4]. Further, the viability (% of control) in [7] turned out to be 6.56%. For the same compound, in experiment [8], the viability, percent of control stood at 22.1%.
As for `CCn1nc(C(=O)O)c(=O)c2cc3c(cc21)OCO3`, in experiment [1], the call was inactive. For the same compound, the Potency result in experiment [3] was “inactive”.
As to `CCCCNc1c(C(=O)OCC)c(C)nc2c1cnn2CC`, the compound was classed as inactive in [1] and in experiment [2]. The Potency result in experiment [3] was “inactive”.
On to `CNCCCN1c2ccccc2CCc2ccccc21`, for which the result in experiment [1] was inactive. Moreover, the Potency entry in experiment [3] was “inactive”.
As for `CCCNC(C)C(=O)Nc1ccccc1C` (stereo unspecified), the outcome in [1] and in experiment [2] was inactive. Besides, the Potency entry in experiment [3] is “inactive”.
With `CN=C(NC#N)NCCSCc1nc[nH]c1C`, the result in experiment [1] and in experiment [2] was inactive. In experiment [10], the Potency entry was “inactive”.
Turning to `CC(C)NCC(O)c1cc(O)cc(O)c1` (stereo unspecified), in experiment [2], the call was inactive. Further, the Potency result in experiment [3] is “inactive”.
Take `Cc1cc(C)c(/C=C2\C(=O)Nc3ccccc32)[nH]1`: the outcome in experiment [2] was inactive.
For `CCCCNC(=O)NS(=O)(=O)c1ccc(C)cc1`, the result in experiment [1] and in [2] was inactive. Besides, in [10], the Potency result was “inactive”. Besides, the activation in [4] was -3.27% (inactive) and -2.98% (inactive).
Consider `COc1cc2c(cc1OC)-c1cc(=Nc3c(C)cc(C)cc3C)n(C)c(=O)n1CC2`, for which the outcome in experiment [2] was inactive. Moreover, the Potency result in experiment [3] is “inactive”.
As to `Nc1nc(N)c2nc(-c3ccccc3)c(N)nc2n1`, the result in [1] and in [2] was inactive. The Potency was 54.5 µM (active) and 33.5 µM (active) in [10]; 20 µM (active) in experiment [4].
As to `NC(=O)N1c2ccccc2C=Cc2ccccc21`, the result in [1] and in experiment [2] was inactive. Further, the Potency entry in experiment [3] and in experiment [10] was “inactive” throughout.
As to `C[C@]12C=CC(=O)C=C1CC[C@H]1[C@@H]3C[C@@H](O)[C@](O)(C(=O)CO)[C@@]3(C)C[C@H](O)[C@@]12F`, the outcome in [1] and in [2] was inactive. The Potency entry in experiment [3] and in experiment [10] was “inactive” in each case. In experiment [4], the activation is -0.529% (inactive).
Turning to `COc1cc(Cc2cnc(N)nc2N)cc(OC)c1OC`, the compound was classed as inactive in [1]. Further, the Potency entry in experiment [3] and in [10] was “inactive” each time. Moreover, the activation in experiment [4] is -2.04% (inactive).
As to `Cc1ccc(/C(=C\CN2CCCC2)c2ccccn2)cc1`, the call in experiment [1] was inactive. Besides, the Potency result in experiment [3] was “inactive”.
In the case of `Cc1nc2c([nH]1)c(=O)n(C)c(=O)n2Cc1ccco1`, the outcome in [2] was inactive.
For the compound `Cc1ccc(S(=O)(=O)NC(=O)NN2CCCCCC2)cc1`, the result in experiment [1] and in experiment [2] was inactive. Besides, the Potency result in [10] is “inactive”.
With `O=C(O)CCCCCCCC(=O)O`, the result in [1] and in experiment [2] was inactive. Also, in experiment [10], the Potency result is “inactive”. In addition, in experiment [4], the activation is -3.2% (inactive).
`O=c1[nH]c(=O)n([C@H]2C[C@H](O)[C@@H](CO)O2)cc1Br`: the compound was classed as inactive in experiment [1] and in experiment [2]. Besides, the Potency entry in experiment [3] and in experiment [10] was “inactive” each time. Further, the activation in [4] was 3.27% (inactive).
Consider `C[C@]12CCC(=O)C=C1CC[C@@H]1[C@@H]2C(=O)C[C@@]2(C)[C@H]1CC[C@]2(O)C(=O)CO`, for which the result in [1] and in experiment [2] was inactive. Further, the Potency result in [3] and in experiment [10] was “inactive” each time. In addition, the activation in [4] is -9.05% (inactive).
With `CC1=NS(=O)(=O)c2cc(Cl)ccc2N1`, the call in experiment [1] and in [2] was inactive. The Potency entry in [3] was “inactive”.
Regarding `CC(C)(C)NCC(O)c1cc(O)cc(O)c1` (stereo unspecified), the result in experiment [2] was inactive. Further, the Potency entry in [3] was “inactive”.
For the compound `COC(=O)[C@H]1[C@H]2C[C@@H]3c4[nH]c5cc(OC)ccc5c4CCN3C[C@H]2C[C@@H](OC(=O)c2cc(OC)c(OC)c(OC)c2)[C@@H]1OC`, the compound was called inactive in experiment [1] and in [2]. Moreover, in experiment [3], the Potency result is “inactive”. For the same compound, the activation in experiment [4] is 3.91% (inactive) and 8.14% (inactive).
As for `CN(C)CCCN1c2ccccc2Sc2ccc(C(F)(F)F)cc21`, the outcome in experiment [1] and in experiment [2] was inactive. The Potency entry in experiment [3] was “inactive”.
